Screening results deposited in PubChem by National Center for Advancing Translational Sciences (NCATS).
Rows were chosen to be rich in hits. Some 12% of all compounds tested hit in one or more screens of this group.
Pf growth 48h: P. falciparum growth inhibition at 48 hours (one generation); P. falciparum luciferase growth in erythrocytes, 48 h; Potency, µM (top dose mostly 28.7 µM), without a hit: top-dose activity change, negative = inhibition, hits mostly inhibitors; 310,000 compounds, 5.9% hits; AID 504832; further: on the % scale 0 is the no-effect control and ±100 the full control effect
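Here the parasites carry a stable luciferase gene and grow inside erythrocytes in Albumax-based RPMI medium with compound for one erythrocytic cycle. Activity is scored as loss of luminescent signal.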
NS1 function inh: inhibitors of influenza NS1 protein function | Potency, µM (doses to about 46.1 µM), for the others: top-dose activity, positive = more growth | 270,000 compounds, 0.4% hits; calls by dose curve; further: actives are rising curves; nearly all actives have a fitted effect of over 50% in size
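A cell-based growth assay was used: compounds that relieve NS1-induced slow growth of budding yeast raise OD600. Assay medium was yeast nitrogen base with ammonium sulphate and -URA supplement, pH 6.0, with 2% galactose.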
SARS PLpro yeast: SARS-CoV PLP inhibition in yeast; 330,000 compounds, 0.19% hits; S. cerevisiae expressing SARS-CoV PLpro, growth rescue; Potency, µM (titrated, usually from 32.9 µM), without a hit: at the top dose activity, positive = growth rescue, most hits filed as activators; AID 485353; calls by dose curve; further: 0% is about no effect; nearly all actives have a fitted effect of over 55% in size
AMA1-RON2 inh: inhibitors of Plasmodium falciparum AMA1-RON2 interaction. 360,000 compounds, 0.2% hits. Potency, µM (highest dose often 58.2 µM), inactives show top-dose activity change, negative = inhibition, actives largely listed as inhibitors. AlphaScreen AMA1-biotinylated RON2 peptide binding;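 further: 0% = vehicle wells and -100% = peptide control; nearly all actives have a fitted effect of over 45% in size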
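AMA1 (3D7) with his tag at 25 nM final met compounds first, then biotinylated RON2 peptide at 25 nM; detection used donor plus acceptor beads, 10 µg/mL apiece, read by AlphaScreen after 30 min at room temperature.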
HCV inhibitor: blocks hepatitis C virus; 340,000 compounds, 3.4% hits; AID 651820; Huh7.5.1 HCVcc-Cre infection, luciferase reporter, 44 h; Potency, µM (top dose mostly 41.8 µM), without a hit: top-dose activity change, negative = inhibition, actives largely listed as inhibitors; further: on the % scale 0 is the no-effect control and ±100 the full control effect
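Cells seeded at 1,000/well and cultured 4 h, then compounds added followed by HCVcc-Cre virus (~0.5 moi). After 44 h further culture, luciferase substrate was added, plates held 15 min at room temperature, and luminescence read for 15 sec.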
Pf growth 96h: inhibits malaria parasite growth, 96 h | P. falciparum luciferase reporter growth, 96 h | Potency, µM (highest dose often 28.7 µM), without a hit: at the top dose activity change, negative = inhibition, hits mostly inhibitors | 320,000 compounds, 6.9% hits | AID 504834; further: on the % scale 0 is the no-effect control and ±100 the full control effect
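Two-generation exposure (96 h) targets delayed-death phenotype. Reporter parasites carrying integrated firefly luciferase, in red cells at 2% hematocrit and 0.05% parasitemia final, kept at 37 C, 5% CO2; luminescence loss indicates inhibition.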
Numbers without * were called inactive; [ ] = dose if it differs, or a comment. Unless noted, the call rests on the fitted dose curve; in most records, active means well fitted curve in the direction sought with a large enough effect; inconclusive means small, poorly fitted or top-dose-only effect, or another doubt; inactive means no such curve, though single readings can be large; an effect the other way counts as inactive or inconclusive. Potency means the concentration at half of the fitted maximal effect.

`CS(=O)(=O)N1CCN(c2ccc(NC(=O)c3ccc([N+](=O)[O-])o3)cc2)CC1` gave Pf growth 48h 83%, SARS PLpro yeast 4%, AMA1-RON2 inh -2%, HCV inhibitor inconclusive and Pf growth 96h inconclusive.
Screening Cc1sc2nc(C3CC3)nc(N3CCN(S(=O)(=O)c4ccc(F)cc4)CC3)c2c1C returned Pf growth 48h 10µM*, NS1 function inh inconclusive, SARS PLpro yeast 0%, AMA1-RON2 inh 0%, HCV inhibitor inconclusive and Pf growth 96h 16%.
For Cn1cccc1-c1cc(C(=O)N/N=C/C=C/c2ccccc2)[nH]n1 the results were Pf growth 48h inconclusive, SARS PLpro yeast 0%, AMA1-RON2 inh 21%, HCV inhibitor inconclusive and Pf growth 96h inconclusive.
Screening Cc1sc2nc(CN3CCOCC3)nc(N3CCN(S(=O)(=O)c4ccccc4)CC3)c2c1C returned Pf growth 48h 9.3µM*, SARS PLpro yeast -7%, AMA1-RON2 inh -12%, HCV inhibitor -1% and Pf growth 96h inconclusive.
`CC1CN(S(=O)(=O)c2cc(C(=O)NCc3ccncc3)ccc2Cl)CC(C)O1` (stereo unspecified) gave Pf growth 48h inconclusive, SARS PLpro yeast -4%, AMA1-RON2 inh -6%, HCV inhibitor 15% and Pf growth 96h inconclusive.
For Cc1cc(C)c(S(=O)(=O)Nc2ccccc2C(=O)N2CCCC2)c(C)c1 the results were Pf growth 48h -14%, NS1 function inh 0%, SARS PLpro yeast -6%, AMA1-RON2 inh -25%, HCV inhibitor 12% and Pf growth 96h inconclusive.
Screening CCC(=O)N/N=C/c1ccc(OS(=O)(=O)c2ccccc2)cc1 returned Pf growth 48h 10µM*, NS1 function inh -4%, SARS PLpro yeast 3%, AMA1-RON2 inh 5%, HCV inhibitor -4% and Pf growth 96h inconclusive.
For CN(C(=O)c1cccc(C#CC(C)(C)O)c1)C1CCCN(Cc2ccccc2F)C1 (stereo unspecified) the results were Pf growth 48h -9%, NS1 function inh -10%, SARS PLpro yeast 2%, AMA1-RON2 inh -3%, HCV inhibitor -10% and Pf growth 96h 0%.
COC(=O)C1=C(C(=O)OC)[C@@H]2N(Cc3ccccc3)c3ccccc3[C@@]23C[C@@H](C(=O)OC)N(C(=O)C2CCC2)C3=N1 was read as AMA1-RON2 inh 1% and HCV inhibitor 16%.
For Cc1ccc(-n2ncc3c2CC(C)(C)CC3NC(=O)CCc2cccnc2)cc1 (stereo unspecified) the results were Pf growth 48h -11%, NS1 function inh -6%, SARS PLpro yeast -4%, AMA1-RON2 inh -2%, HCV inhibitor inconclusive and Pf growth 96h 12µM*.
For Cc1ccc(-c2noc(C3CCCN(C(=O)c4ccc(F)cc4F)C3)n2)cc1 (stereo unspecified) the results were Pf growth 48h -24%, NS1 function inh -66%, SARS PLpro yeast -10%, AMA1-RON2 inh -4%, HCV inhibitor inconclusive and Pf growth 96h inconclusive.
`CC(C)CC[n+]1ccccc1/C=C/c1ccc(N(C)C)cc1` gave Pf growth 48h 0.93µM*, NS1 function inh -8%, SARS PLpro yeast -2%, AMA1-RON2 inh -2%, HCV inhibitor 5µM* and Pf growth 96h -10%.
`Cc1cc(N2CCN(S(=O)(=O)c3ccccc3)CC2)nc2c(C)cccc12` gave Pf growth 48h -7%, NS1 function inh 9%, SARS PLpro yeast 4%, AMA1-RON2 inh 10%, HCV inhibitor inconclusive and Pf growth 96h 13µM*.
Screening COc1ccc(N=Nc2nc3cc(Br)c(Br)cc3n2C)c(OC)c1 returned Pf growth 48h 10µM*, NS1 function inh inconclusive, AMA1-RON2 inh inconclusive, HCV inhibitor inconclusive and Pf growth 96h inconclusive.
`COc1ccccc1CCNC(=O)c1cc(COc2cccc(C(F)(F)F)c2)on1` gave Pf growth 48h -2%, NS1 function inh -10%, SARS PLpro yeast -5%, AMA1-RON2 inh 11%, HCV inhibitor inconclusive and Pf growth 96h inconclusive.
CCCN(CC(=O)Nc1ccccc1OC)C(=O)c1ccc(COc2ccccc2)o1 was read as Pf growth 48h 15µM*, SARS PLpro yeast 1%, AMA1-RON2 inh -2%, HCV inhibitor inconclusive and Pf growth 96h inconclusive.
Cc1ccccc1Nc1nc(Nc2ccccc2C)nc(SC2=NCCS2)n1 was read as Pf growth 48h 10µM*, NS1 function inh 27%, SARS PLpro yeast inconclusive, AMA1-RON2 inh -18% and HCV inhibitor inconclusive.
For Cc1c(OC(C)C(=O)NCCCn2ccnc2)ccc2c3c(c(=O)oc12)CCC3 (stereo unspecified) the results were Pf growth 48h 12µM*, NS1 function inh -5%, SARS PLpro yeast 3%, AMA1-RON2 inh -12%, HCV inhibitor inconclusive and Pf growth 96h 12µM*.
O[C@@H]1CN(Cc2ccc(-n3cccn3)cc2)CC[C@H]1N1CCN(c2ccccc2F)CC1 was read as Pf growth 48h inconclusive, NS1 function inh -13%, SARS PLpro yeast 2%, AMA1-RON2 inh -2%, HCV inhibitor 8.9µM* and Pf growth 96h 10µM*.
Screening COc1cccc(CNC(=O)[C@@H](C)N2C(=O)N3CCc4c([nH]c5ccc(OC)cc45)C3(C)C2=O)c1 (stereo partly specified) returned Pf growth 48h -50%, NS1 function inh 10%, SARS PLpro yeast -2%, AMA1-RON2 inh -22%, HCV inhibitor 8.9µM* and Pf growth 96h inconclusive.
`COC(=O)C1(C(=O)OC)C[C@H](/C=C/c2ccccc2)N(Cc2ccccc2OC)[C@@H]1c1ccc(F)cc1` gave AMA1-RON2 inh -12%.
For CCCCCC[n+]1c(-c2ccc(Cl)cc2Cl)csc1Nc1ccccc1 the results were Pf growth 48h 1.2µM*, NS1 function inh -1%, SARS PLpro yeast -34%, AMA1-RON2 inh -5%[2.32 µM], HCV inhibitor 7% and Pf growth 96h inconclusive.
`CCC(CO)Oc1cc(NCc2ccc(C(F)(F)F)cc2)c2ncn(C(C)C)c2c1` (stereo unspecified) gave SARS PLpro yeast -1%, AMA1-RON2 inh -4% and HCV inhibitor 11µM*.
`CC1=C(C(=O)OCc2ccccc2)C(c2ccccc2-c2ccccc2)NC(=O)N1CCCCCC(=O)O` (stereo unspecified) gave Pf growth 48h inconclusive, NS1 function inh -14%, SARS PLpro yeast -14%, AMA1-RON2 inh -4%, HCV inhibitor 6%[8.37 µM] and Pf growth 96h 12µM*.
CCc1nc2sc3ccccc3c(=O)c2c(=O)n1Cc1ccco1 was read as Pf growth 48h -24%, NS1 function inh -15%, SARS PLpro yeast 7%, AMA1-RON2 inh -19%, HCV inhibitor 14% and Pf growth 96h inconclusive.
`CC1CC(C)(C)CC2(C1)NC(=O)N(CC(=O)Nc1c(F)cccc1F)C2=O` (stereo unspecified) gave Pf growth 48h -12%, SARS PLpro yeast 0%, AMA1-RON2 inh -7%, HCV inhibitor 4% and Pf growth 96h -17%.
